# Shiga toxin inh: Shiga toxin inhibition; Vero cells, Shiga toxin protein synthesis inhibition reporter; inhibition, % at 38.7 µM; actives 9.2% (n = 290,000); in the data active means inhibition mostly above about 28%, no sharp cut-off; inactive means mostly below about 43%; further: 0% is about no effect
# Cycloheximide cs: affects cycloheximide protein synthesis inhibition readout, counter-screen. cell reporter, cycloheximide protein synthesis inhibition counterscreen. max response, %. actives 12% (n = 300,000). AID 2314; in the data active means max response mostly above about 13%, no sharp cut-off; inactive means mostly below about 14%; further: read at 38.3 µM for the half of the compounds with a filed dose; 0% is about no effect
# AmpC inh no detg: AmpC beta-lactamase inhibition without detergent. actives 0.52% (n = 330,000). AID 485341. P00811. AmpC nitrocefin hydrolysis, absorbance 480 nm, 0.0001% Triton. Potency, µM (doses to about 57.1 µM), inactives show top-dose activity change, negative = inhibition, hits mostly inhibitors;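 further: potency means the concentration at half of the fitted maximal effect; plate controls were no compound for no effect and no enzyme for full effect; nearly all actives have a fitted effect of over 20% in size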
# Target sequence (P00811 whole entry, looked up): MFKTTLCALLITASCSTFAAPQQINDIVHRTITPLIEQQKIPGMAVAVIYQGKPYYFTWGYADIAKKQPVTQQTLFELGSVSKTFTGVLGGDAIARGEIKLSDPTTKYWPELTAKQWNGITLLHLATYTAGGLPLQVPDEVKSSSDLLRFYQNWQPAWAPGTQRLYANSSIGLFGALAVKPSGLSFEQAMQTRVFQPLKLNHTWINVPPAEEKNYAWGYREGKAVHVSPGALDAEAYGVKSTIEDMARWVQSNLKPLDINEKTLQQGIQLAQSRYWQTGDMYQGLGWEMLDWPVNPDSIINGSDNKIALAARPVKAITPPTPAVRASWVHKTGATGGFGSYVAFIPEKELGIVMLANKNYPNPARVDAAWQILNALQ
#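 20 mM phosphate pH 7.0 + 0.01% (detergent screen) or 0.0001% Triton X-100; 5.3 nM AmpC reagent; cpd preinc 15 min RT; nitrocefin (800 uM stock) to start; A480 q20 s × 4 min; Activity was normalised to no-enzyme and no-compound control wells.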
# AmpC detergent: blocks E. coli AmpC beta-lactamase in detergent assay; AID 485294; Potency, µM (titrated, usually from 114 µM), without a hit: at the highest dose activity change, negative = inhibition, usual class: inhibitors; P00811; AmpC hydrolysis of nitrocefin, absorbance 480 nm, 0.01% Triton; actives 0.041% (n = 370,000);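 further: potency means the concentration at half of the fitted maximal effect; 0% = no-compound wells and -100% = no-enzyme wells; nearly all actives have a fitted effect of over 25% in size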
#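 AmpC (5.3 nM in the dispensed reagent) in 20 mM phosphate pH 7.0 with 0.01% (detergent screen) or 0.0001% Triton X-100 was preincubated with compounds for 15 min at room temperature. Nitrocefin was then added from an 800 uM solution, and hydrolysis was followed at 480 nm.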
# AMA1 RON2 block: inhibitors of Plasmodium falciparum AMA1-RON2 interaction | AlphaScreen AMA1-biotinylated RON2 peptide binding | Potency, µM (series often up to 58.2 µM), without a hit: at the top dose activity change, negative = inhibition, usual class: inhibitors | actives 0.2% (n = 360,000) | AID 720542;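 further: potency means the concentration at half of the fitted maximal effect; 0% = vehicle wells and -100% = peptide control; nearly all actives have a fitted effect of over 45% in size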
#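 AMA1 (3D7) with his tag at 25 nM final met compounds first, then biotinylated RON2 peptide at 25 nM; detection used donor plus acceptor beads, 10 µg/mL apiece, read by AlphaScreen after 30 min at room temperature.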
# SARS PLpro yeast: inhibitors of SARS-CoV papain-like protease in yeast; S. cerevisiae expressing SARS-CoV PLpro, growth rescue; actives 0.19% (n = 330,000); AID 485353; Potency, µM (titrated, usually from 32.9 µM), for the others: at the top dose activity, positive = growth rescue, hits mostly activators; calls by dose curve; further: potency means the concentration at half of the fitted maximal effect; 0% is about no effect; nearly all actives have a fitted effect of over 55% in size
# * = called active by the depositor; i = inactive; u = inconclusive; x = no result shown; [ ] = dose if it differs, or a comment. Only a selection was taken, and hits are over-represented in it overall. Unless noted, the call rests on the fitted dose curve; in most records, active means well fitted curve in the direction sought with a large enough effect; inconclusive means small, poorly fitted or top-dose-only effect, or another doubt; inactive means no such curve, though single readings can be large; an effect the other way counts as inactive or inconclusive.
SMILES,Shiga toxin inh,Cycloheximide cs,AmpC inh no detg,AmpC detergent,AMA1 RON2 block,SARS PLpro yeast
OCc1nc2c(ccc3ccccc32)[nH]1,10,12*,0%,u,18%,2%
COc1cccc(NC(=O)Nc2nnc(CC(=O)NCc3ccccc3)s2)c1,-4,2,25µM*,-6%,-4%,0%
CCOc1nc(NC(=O)NS(=O)(=O)c2ccccc2F)nc(-c2ccccc2)n1,53*,21,-39%,-6%,0%,4%
Cc1ccc(C)c(NC(=O)CSc2nnc(-c3cc(C)[nH]n3)n2N)c1,-2,4,5%,1%,10%,0%
Cc1c(Br)c(=O)oc2c(Br)c(O)c(O)cc12,-11,-4,-24%,-3%,-1%,17%
CCc1ccc(CN(C)C(=O)c2cc(S(=O)(=O)N3CCN(CC)CC3)ccc2Cl)cc1,x,x,165%,0%,-3%,1%
CN(C(=O)c1cccc(NC(=O)Cc2ccc(NC(=O)C3CCN(C(=O)CCc4ccccc4)CC3)cc2)c1)C1CCCCC1,x,x,x,x,-11%,x
CCOC(=O)c1cnc2ccc(OC)cc2c1NCc1ccccc1,-10,-2,15%,u,40%,-19%
CCc1ccc(C2CC(c3ccco3)=NN2S(C)(=O)=O)cc1 (stereo not given),83*,45*,227%,-1%,-17%,-5%
CCCCC(=O)NC(=S)NNC(=O)CCc1ccccc1,14,-4,-17%,6%,100%,2%
OCCN(Cc1nc(-c2ccc3c(c2)OCO3)no1)Cc1cccs1,36*,17,5%,u,3%,-3%
Cc1cc(NCc2ccccn2)nc2ccccc12,7,21*,-3%,2%,11%,6%
CC(C)(C)c1ccc(C(=O)Nc2ccc(F)cc2)s1,71*,40*,-24%,6%,-3%,-3%
N#Cc1nc(-c2ccccc2Cl)oc1NCc1ccco1,47*,22*,-27%,-12%,-25%,-25%
CCN(CC)S(=O)(=O)c1cccc(-c2nnc(SCC(=O)NC3CCCC3)n2N)c1,-13,10,-9%,u,-7%,0%
CCc1cc(C(=O)Cc2ccc(F)cc2)c(O)cc1O,-8,-5,-25%,-1%,16%[2.32 µM],-20%
Cc1cc(C)c(C#N)c(SCC(=O)NC(C)(C)C)n1,-14,-9,0%,-12%,7%,1%
Cc1cc(-c2nnc(-c3cccc(C(F)(F)F)c3)o2)no1,77*,44*,-3%,9%,-1%,1%
COc1ccc(CCNC(=O)COC(=O)CNS(=O)(=O)c2ccc(SC)c([N+](=O)[O-])c2)cc1,x,x,-6%,u,2%,0%
CC(C)(C)C1CCc2c(sc(NC(=O)CSc3ncn[nH]3)c2C#N)C1 (stereo not given),21,14*,-40%,u,51%,-12%
O=C(Nc1ccccc1N1CCCC1)c1ccc(Cl)cc1Cl,28,-2,-22%,8%,-19%,-1%
O=C(NC1CCCC1)c1noc2c1CCCCC2,152*,37*,-11%,3%,-9%,-1%
C/C(=N\NC(=O)c1ccc(-c2ccccc2)cc1)c1cccc(N)c1,21,10,-31%,3%,65%,-3%
Cc1ccccc1C(=O)Oc1ccc(-c2csnn2)cc1,21,22*,-30%,2%,15%,-1%
CCCOC1CCCN(C(=O)c2ccc(OC)c(OC3CCN(C(C)C)CC3)c2)C1 (stereo not given),20,19*,-10%,-6%,7%,5%
SMILES,Shiga toxin inh,Cycloheximide cs,AmpC inh no detg,AmpC detergent,AMA1 RON2 block,SARS PLpro yeast
CCOc1ccc2nc(NC(=O)Cn3c(C)csc3=O)sc2c1,x,x,-17%,-1%,3%,5%
Cc1cc(N2C(=O)C(O)=C(C(=O)c3cccs3)C2c2cccc(Br)c2)no1 (stereo not given),-8,-1,-33%,4%,-7%,1%
Cc1ccc(C)c(N=Cc2ccc(-c3ccc([N+](=O)[O-])cc3)o2)c1,19,-1,-27%,-12%,u,18%
O=C1/C(=C/c2ccc(F)cc2)CCC1C1CCCC1 (stereo not given),75*,41*,-13%,u,-1%,-6%
CC(C/C=N/NC(=O)COc1cc(Cl)ccc1Cl)c1ccccc1 (stereo not given),-10,-1,3%,1%,97%,-8%
O=C(Nc1nnc(CC2=CCCCC2)s1)c1cccs1,100*,30*,-36%,-1%,-1%,-5%
O=C(Nc1ccc(NC(=O)C2CC2)nc1)c1ccccc1F,79*,24*,-4%,2%,-7%,-7%
O=C(Nc1ccc2snnc2c1)N1CCCCC1,29,19*,-44%,4%,-11%,0%
CN1CCN(C(=S)Nc2ccc([N+](=O)[O-])cc2)CC1,1,6,-15%,-10%,-7%,-1%
CN(C)c1ccc(/C=C2\N=C(C(C)(C)C)OC2=O)cc1,-1,7,-8%,-11%,-5%,-3%
O=C(N/C(=C\c1ccco1)C(=O)N1CCCC1)c1cccs1,-1,2,-7%,3%,2%,3%
CCCCOc1ccc(CN2CCCCC2)cc1,45*,17*,u,-2%,16%,3%
CC(=O)c1csc(Nc2ccccc2Cl)n1,68*,33*,-18%,-6%,11%,-2%
Cc1ccccc1C(=O)Nc1ccc(Br)c(C)n1,81*,49*,-25%,-4%,1%,-3%
Cc1cc(C)c2c(N)c(C(=O)Nc3ccccc3Cl)sc2n1,x,x,x,x,4%,x
COC1OC(COC(=O)c2ccccc2)C(OC(=O)c2ccccc2)C1OC(=O)c1ccccc1 (stereo not given),-4,2,-2%,-6%,1%,2%
CCn1nnc2cc(C(=O)Nc3ccc(C)cc3Br)ccc21,x,x,x,1%,x,x
CCc1ccc(NC(=O)c2cnccn2)cc1,55*,38*,-14%,-15%,0%,-8%
CN(Cc1ccco1)C(=O)c1ccc(OC2CCN(Cc3ccccn3)CC2)cc1,4,6,24%,0%,49%,-5%

# Screening data as filed in PubChem.
